tim10-1 inh: growth inhibitors of tim10-1 mutant yeast; S. cerevisiae tim10-1 ts strain growth, BacTiter-Glo, 24 h; inhibition, % at 20 µM; 330,000 tested, 2.2% active; AID 463190;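 active means inhibition of at least 40%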;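 further: mutant grown at 25 °C; 0% = DMSO wells with yeast and 100% = wells holding no yeast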
tim23-1 inh: tim23-1 yeast growth inhibition | S. cerevisiae tim23-1 growth, BacTiter-Glo luminescence, 24 h | inhibition, % at 20 µM | 330,000 tested, 1.3% active;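 active means growth inhibition of the mutant yeast at or above 50%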;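 further: temperature-sensitive mutant grown at 25 °C; plate controls were DMSO-treated mutant yeast for no effect and medium wells lacking yeast for full effect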
SKKanGAS inh: inhibitors of SKKanGAS S. pyogenes growth in kanamycin (SK-promoter or general growth effect) | BacTiter-Glo, 6 h | inhibition, % at 7.5 µM | 300,000 tested, 1.3% active | AID 1662;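 active means mean replicate score, as percent of positive control median, at least 50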;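 further: strain carries kanamycin resistance gene driven by streptokinase promoter and grows in 40 µg/ml kanamycin; loss of luminescence reflects streptokinase promoter inhibition or plain growth inhibition; 0% = median of DMSO wells and 100% = positive control at its reference dose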
NLRP3 yeast inh: NALP3 inhibition in yeast | Yeast reconstituted NLRP3/ASC/caspase-1, beta-gal luminescence, 24 h | inhibition, % at 10 µM | 330,000 tested, 0.39% active | AID 2825;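 active means inhibition of 50% or more; inactive means inhibition below 50%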;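 further: plate controls were induced DMSO wells for no effect and uninduced yeast grown without galactose for full effect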
TIM10 inh: inhibits growth of TIM10 yeast strain; S. cerevisiae TIM10 strain growth, BacTiter-Glo luminescence, 24 h; inhibition, % at 10 µM; 330,000 tested, 1.4% active;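 active means inhibition of 40% or more at the single tested concentration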;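 further: wild-type TIM10 isogenic control strain grown at permissive 25 °C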
PfHsp90 yeast 2: growth inhibition of yeast expressing Plasmodium Hsp90 | 310,000 tested, 0.32% active | inhibition, % at 9.4 µM | S. cerevisiae expressing PfHsp90, BacTiter-Glo ATP, 48 h; yeast lacking PDR1 and PDR3 efflux regulators | AID 504621;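 active means every replicate shows inhibition above about 80%, whatever the replicate mean, limit read from the data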;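 further: 0% = DMSO neutral controls and 100% = 20 µM radicicol positive controls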
NALP3 confirm: NALP3 inhibition confirmation in yeast. shares compounds with NLRP3 yeast inh. yeast expressing human NALP3, luminescence. inhibition, % at 10 µM. 1,300 tested, 81% active; in the data active means inhibition above about 48%
Casp1 ASC ctr: active in yeast caspase-1-ASC counter-screen for NALP3 inhibitors | shares compounds with NLRP3 yeast inh | yeast expressing Caspase-1-ASC, luminescence counter screen | inhibition, % at 10 µM | 1,000 tested, 66% active
NALP3 retest: yeast NALP3 inhibition, confirmed on retest; yeast expressing human NALP3, luminescence read-out; inhibition, % at 10 µM; 1,000 tested, 53% active; shares compounds with NLRP3 yeast inh
The depositor's hits bear a star. Sampled rows, rich in hits. Any-hit rate of the full collection: about 4.5%. Unless noted, no stated cut-off is given here; in the data, active means inhibition above about 50%; inactive means the rest.

Results for COc1cccc(NP(=O)(Oc2ccc(Cl)cc2)Oc2ccc(Cl)cc2)c1 ?
tim10-1 inh: 12.3; tim23-1 inh: 16.0; SKKanGAS inh: 56.1*; NLRP3 yeast inh: -3.7; TIM10 inh: 22.6; PfHsp90 yeast 2: -19.4

Results for CCN[C@@H](C)Cc1cccc(C(F)(F)F)c1 ?
tim10-1 inh: 14.8; tim23-1 inh: 6.3; NLRP3 yeast inh: 5.4; TIM10 inh: 3.8

What do the screens show for `C[C@]12CCC3C(CC[C@@H]4CC(=O)CC[C@]34C)C1CC[C@@H]2O` (some centres not stated)?
tim10-1 inh: -2.5; tim23-1 inh: 29.8; NLRP3 yeast inh: 68.0*; TIM10 inh: 2.8; PfHsp90 yeast 2: 14.9; NALP3 confirm: 57.8*

What do the screens show for `N#CC1=C(N)Oc2c(c(=O)oc3ccccc23)C1c1ccc(OC(=O)N2CCOCC2)cc1` (configuration not stated)?
tim10-1 inh: 2.2; tim23-1 inh: 6.8; SKKanGAS inh: -3.4; NLRP3 yeast inh: -11.1; TIM10 inh: -2.7; PfHsp90 yeast 2: -17.4

What do the screens show for `CC1(C)CN=C(NCc2ccccc2)S1`?
SKKanGAS inh: -4.0; PfHsp90 yeast 2: 1.5

What do the screens show for `C[C@]12C[C@@H](O)[C@H](O)CC1=CCC1C2CC[C@@]2(C)C1CC[C@@H]2O` (some centres not stated)?
tim10-1 inh: -9.3; tim23-1 inh: 5.6; NLRP3 yeast inh: 58.3*; TIM10 inh: -19.9; PfHsp90 yeast 2: 17.4; NALP3 confirm: 55.0*

Results for O=C(O)CC[N+](=O)[O-] ?
tim10-1 inh: -3.8; tim23-1 inh: -10.5; SKKanGAS inh: -1.1; NLRP3 yeast inh: 21.1; TIM10 inh: 2.6; PfHsp90 yeast 2: -29.2

How did COc1cc(OC)c([C@H]2C=C(C)[C@H]3C[C@@H]2C3(C)C)c(OC)c1 do in these assays?
tim10-1 inh: -3.8; tim23-1 inh: -7.7; SKKanGAS inh: 97.4*; NLRP3 yeast inh: 12.4; TIM10 inh: 4.8; PfHsp90 yeast 2: 17.0

Results for CCCCOc1ccc(CCN)cc1Cl ?
tim10-1 inh: 4.2; tim23-1 inh: 1.8; SKKanGAS inh: 5.1; NLRP3 yeast inh: 41.0; TIM10 inh: 3.2; PfHsp90 yeast 2: -10.3

What do the screens show for `CC12CCC3C(CCC4C/C(=N/O)CCC43C)C1CCC2O` (configuration not stated)?
tim10-1 inh: -6.4; tim23-1 inh: 43.7; SKKanGAS inh: 4.9; NLRP3 yeast inh: 62.6*; TIM10 inh: -21.1; PfHsp90 yeast 2: 14.6; NALP3 confirm: 41.6; Casp1 ASC ctr: 62.6*; NALP3 retest: 46.5

Results for CCCCC/C(=N/O)c1c(C)[nH]c2ccccc12 ?
tim10-1 inh: 30.4; tim23-1 inh: 35.6; SKKanGAS inh: -12.2; NLRP3 yeast inh: 8.6; TIM10 inh: 34.4; PfHsp90 yeast 2: -24.7

Results for COC(=O)C1=C(c2ccc(OC(F)(F)F)cc2)C[C@@H]2CC[C@H]1N2C(=O)NC1CCCCC1 ?
tim10-1 inh: -21.7; tim23-1 inh: 36.2; NLRP3 yeast inh: 12.7; TIM10 inh: 6.5; PfHsp90 yeast 2: 10.3

What do the screens show for `CC12CC(O)C3C(CCC4=CC(=O)CCC43C)C1CCC2=O` (configuration not stated)?
PfHsp90 yeast 2: 10.3

Results for CN(C)[C@@H]1C(=O)C(C(N)=O)=C(O)[C@@]2(O)C(=O)C3=C(O)c4c(O)cccc4[C@@](C)(O)C3C[C@@H]12 (some centres not stated) ?
tim10-1 inh: 2.8; tim23-1 inh: -0.5; SKKanGAS inh: 109.5*; NLRP3 yeast inh: 13.6; TIM10 inh: -1.6; PfHsp90 yeast 2: 13.6

How did COC1=CC2C3Cc4ccc(OC)c(O)c4C2(CCN3C)CC1=O (configuration not stated) do in these assays?
PfHsp90 yeast 2: -14.7

What do the screens show for `CN(C)[C@@H]1C(=O)C(C(N)=O)=C(O)[C@@]2(O)C(=O)C3=C(O)c4c(O)cccc4[C@@](C)(O)[C@H]3[C@H](O)[C@@H]12`?
tim10-1 inh: -3.3; tim23-1 inh: -8.1; SKKanGAS inh: -2.1; NLRP3 yeast inh: 13.5; TIM10 inh: 1.0; PfHsp90 yeast 2: 2.6

How did C[C@]12CC[C@@H](O)C[C@@H]1CC[C@@H]1[C@@H]2CC[C@]2(C)[C@@H](O)CC[C@@H]12 do in these assays?
tim10-1 inh: 23.2; tim23-1 inh: 39.7; SKKanGAS inh: -3.6; NLRP3 yeast inh: 53.2*; TIM10 inh: -2.3; PfHsp90 yeast 2: 9.4; NALP3 confirm: 66.3*; Casp1 ASC ctr: 56.5*; NALP3 retest: 49.0

Results for C[C@]12CCC3C(CC[C@H]4C[C@@H](O)CC[C@]34C)C1C[C@@H](O)C2=O (some centres not stated) ?
tim10-1 inh: -214.0; tim23-1 inh: -103.5; NLRP3 yeast inh: 47.0; TIM10 inh: -289.6

What do the screens show for `COc1ccc(CN2Cc3cnnn3-c3ccccc3C2C)cc1` (configuration not stated)?
PfHsp90 yeast 2: 15.1

What do the screens show for `C[C@]12CCC3C(C1CCC2=O)[C@H](O)C[C@H]1C[C@@H](O)CC[C@]31C` (some centres not stated)?
tim10-1 inh: -7.4; tim23-1 inh: -1.1; NLRP3 yeast inh: 11.0; TIM10 inh: -4.4; PfHsp90 yeast 2: -4.1

What do the screens show for `COC12C(COC(N)=O)C3=C(C(=O)C(C)=C(N)C3=O)N1CC1C2N1C` (configuration not stated)?
tim10-1 inh: -5.5; tim23-1 inh: 5.7; SKKanGAS inh: 110.8*; NLRP3 yeast inh: 3.8; TIM10 inh: -6.0; PfHsp90 yeast 2: -2.4

How did CCN(CC)c1ccc(/C=C/[N+](=O)[O-])cc1 do in these assays?
tim10-1 inh: -7.0; tim23-1 inh: 43.6; SKKanGAS inh: -2.8; NLRP3 yeast inh: 11.3; TIM10 inh: 4.3; PfHsp90 yeast 2: 12.0

Results for CN(C)[C@@H]1C(=O)C(C(N)=O)=C(O)[C@@]2(O)C(=O)C3=C(O)c4c(O)ccc(Cl)c4[C@@](C)(O)[C@H]3C[C@@H]12 ?
SKKanGAS inh: 108.8*; PfHsp90 yeast 2: -24.5

What do the screens show for `C[C@]12CCC3C(CC[C@H]4C[C@@H](O)CC[C@]34C)C1CC[C@@]2(O)C(F)(F)F` (some centres not stated)?
tim10-1 inh: -0.6; tim23-1 inh: 25.9; NLRP3 yeast inh: 55.5*; TIM10 inh: -13.0; NALP3 confirm: 54.8*

Screening results as filed in PubChem.
